Measured values taken from article PMC5700166.

Assays:
[1] = target: T1, GST-Nv-NF-kB (Ser allele) (Nematostella vectensis, UniProt A7UNT2 2-411); assay: protein-binding microarray (PBM); PBM: ~300 nM protein, 6 mM HEPES pH 7.8, 80 mM KCl, 0.5 mM EDTA, 0.5 mM EGTA, 6% glycerol, 35 ng/ul poly-dIdC, 1% milk, 1 h, room temperature; Ap Aiptasia and Nv Nematostella (sea anemones) / Co Capsaspora / Aq Amphimedon (sponge) / Dm Drosophila / Hu human; RHD is the Rel homology domain; high values mean tight binding; details: dsDNA, one strand shown
T1 sequence: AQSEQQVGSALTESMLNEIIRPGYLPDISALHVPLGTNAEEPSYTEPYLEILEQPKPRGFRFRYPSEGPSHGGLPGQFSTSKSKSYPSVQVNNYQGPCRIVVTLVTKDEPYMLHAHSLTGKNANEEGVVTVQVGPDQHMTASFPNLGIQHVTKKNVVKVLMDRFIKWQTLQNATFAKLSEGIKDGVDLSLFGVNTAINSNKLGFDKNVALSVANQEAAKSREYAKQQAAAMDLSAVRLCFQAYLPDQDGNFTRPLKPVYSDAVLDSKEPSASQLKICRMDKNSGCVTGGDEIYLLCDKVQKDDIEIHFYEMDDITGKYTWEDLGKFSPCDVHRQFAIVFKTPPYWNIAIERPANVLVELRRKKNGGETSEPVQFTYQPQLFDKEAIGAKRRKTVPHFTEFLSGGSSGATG

GST-Hu-p50 = GST-Hu-p50 (Homo sapiens, UniProt P19838 7-356); assay: as above; details: dsDNA, one strand shown
Sequence of GST-Hu-p50 (P19838 7-356): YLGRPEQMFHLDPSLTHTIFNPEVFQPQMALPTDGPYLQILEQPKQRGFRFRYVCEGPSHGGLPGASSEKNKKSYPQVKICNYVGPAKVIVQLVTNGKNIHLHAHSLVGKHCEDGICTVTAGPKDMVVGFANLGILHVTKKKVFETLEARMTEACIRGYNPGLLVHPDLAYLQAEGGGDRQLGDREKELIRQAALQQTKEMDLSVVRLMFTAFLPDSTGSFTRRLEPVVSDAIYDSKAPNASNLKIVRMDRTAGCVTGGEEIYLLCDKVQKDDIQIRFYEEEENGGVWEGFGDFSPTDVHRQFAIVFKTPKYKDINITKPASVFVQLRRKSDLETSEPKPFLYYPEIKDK

| Sequence | binding signal [1] [z-score] | binding signal (GST-Hu-p50) [z-score] |
| --- | --- | --- |
| CCGATTAACATCAGGCCGTCCCCTGATGTTAATCGGGTCTTGATTCGCTTGACGCTGCTG | 3.43 | 3.86 |
| CCGATTAACATCATAAGCGGGGATGATGTTAATCGGGTCTTGATTCGCTTGACGCTGCTG | 3.83 | 3.66 |
| CCGATTAACATCAACGGGAATTCTGATGTTAATCGGGTCTTGATTCGCTTGACGCTGCTG | 5.37 | 3.82 |
| CCGATTAACATCAGGGGATGGGATGATGTTAATCGGGTCTTGATTCGCTTGACGCTGCTG | 4.39 | 2.85 |
| CCGATTAACATCAAAGTGTCCCCTGATGTTAATCGGGTCTTGATTCGCTTGACGCTGCTG | 4.51 | 3.85 |
| CCGATTAACATCAGATGTCCCCCTGATGTTAATCGGGTCTTGATTCGCTTGACGCTGCTG | 4.47 | 3.96 |
| CCGATTAACATCAGGGGTAGGTTTGATGTTAATCGGGTCTTGATTCGCTTGACGCTGCTG | 1.33 | 1.07 |
| CCGATTAACATCAGATTCTCCCCTGATGTTAATCGGGTCTTGATTCGCTTGACGCTGCTG | 6.01 | 4.4 |
| CCGATTAACATCAGGGAACAACCTGATGTTAATCGGGTCTTGATTCGCTTGACGCTGCTG | 1.65 | 2.25 |
| CCGATTAACATCAAAAATCACCCTGATGTTAATCGGGTCTTGATTCGCTTGACGCTGCTG | 3.82 | 4.76 |
| CCGATTAACATCACACCACCCCCTGATGTTAATCGGGTCTTGATTCGCTTGACGCTGCTG | 3.35 | 3.65 |
| CCGATTAACATCAATTTACCCACTGATGTTAATCGGGTCTTGATTCGCTTGACGCTGCTG | 2.27 | 2.06 |
| CCGATTAACATCAGGGGAAGGTATGATGTTAATCGGGTCTTGATTCGCTTGACGCTGCTG | 5.76 | 3.52 |
| CCGATTAACATCAGAATTCCCGCTGATGTTAATCGGGTCTTGATTCGCTTGACGCTGCTG | 3.89 | 3.53 |
| CCGATTAACATCACGGGACTTCCTGATGTTAATCGGGTCTTGATTCGCTTGACGCTGCTG | 4.98 | 4.6 |
| CCGATTAACATCACCCGATTCCCTGATGTTAATCGGGTCTTGATTCGCTTGACGCTGCTG | 4.07 | 2.39 |
| CCGATTAACATCAGGACTACCCCTGATGTTAATCGGGTCTTGATTCGCTTGACGCTGCTG | 1.61 | 3.02 |
| CCGATTAACATCAGGGGACGGGATGATGTTAATCGGGTCTTGATTCGCTTGACGCTGCTG | 3.93 | 3.73 |
| CCGATTAACATCAAATTTTCCCATGATGTTAATCGGGTCTTGATTCGCTTGACGCTGCTG | 6.42 | 4.19 |
| CCGATTAACATCACGGAATTACCTGATGTTAATCGGGTCTTGATTCGCTTGACGCTGCTG | 3.86 | 2.38 |
| CCGATTAACATCAGGGACAGCCCTGATGTTAATCGGGTCTTGATTCGCTTGACGCTGCTG | 2.03 | 3.54 |
| CCGATTAACATCAGGCACTCCCCTGATGTTAATCGGGTCTTGATTCGCTTGACGCTGCTG | 2.69 | 3.37 |
| CCGATTAACATCAAACTTTCCCATGATGTTAATCGGGTCTTGATTCGCTTGACGCTGCTG | 4.64 | 4.07 |
| CCGATTAACATCAAGCACCCCCTTGATGTTAATCGGGTCTTGATTCGCTTGACGCTGCTG | 4.85 | 4.55 |
| CCGATTAACATCAAGTAAATCCCTGATGTTAATCGGGTCTTGATTCGCTTGACGCTGCTG | 1.71 | 2.28 |

| Sequence | binding signal [1] [z-score] | binding signal (GST-Hu-p50) [z-score] |
| --- | --- | --- |
| CCGATTAACATCAAACAACCCCCTGATGTTAATCGGGTCTTGATTCGCTTGACGCTGCTG | 4.83 | 5.05 |
| CCGATTAACATCAGGAGATTCCCTGATGTTAATCGGGTCTTGATTCGCTTGACGCTGCTG | 4.04 | 4.59 |
| CCGATTAACATCATCCGGGAAAATGATGTTAATCGGGTCTTGATTCGCTTGACGCTGCTG | 5.1 | 2.14 |
| CCGATTAACATCAGGGAAAACCATGATGTTAATCGGGTCTTGATTCGCTTGACGCTGCTG | 6.37 | 4.01 |
| CCGATTAACATCACCCCTCCCCCTGATGTTAATCGGGTCTTGATTCGCTTGACGCTGCTG | 4.65 | 4.06 |
| CCGATTAACATCAGGGAATTAAATGATGTTAATCGGGTCTTGATTCGCTTGACGCTGCTG | 3.98 | 2.43 |
| CCGATTAACATCAAATCGGGAAATGATGTTAATCGGGTCTTGATTCGCTTGACGCTGCTG | 2.88 | 1.88 |
| CCGATTAACATCAGGGCAGTACCTGATGTTAATCGGGTCTTGATTCGCTTGACGCTGCTG | 2.24 | 2.22 |
| CCGATTAACATCAGGGGCTACCCTGATGTTAATCGGGTCTTGATTCGCTTGACGCTGCTG | 2.1 | 3.35 |
| CCGATTAACATCACAATACCCCCTGATGTTAATCGGGTCTTGATTCGCTTGACGCTGCTG | 5.97 | 4.87 |
| CCGATTAACATCACTCCCTAAAATGATGTTAATCGGGTCTTGATTCGCTTGACGCTGCTG | 1.75 | 2.32 |
| CCGATTAACATCAGGGGGTAGAATGATGTTAATCGGGTCTTGATTCGCTTGACGCTGCTG | 4.04 | 3.9 |
| CCGATTAACATCAGAATTCCCACTGATGTTAATCGGGTCTTGATTCGCTTGACGCTGCTG | 3.68 | 3.3 |
| CCGATTAACATCATGGTGGTACCTGATGTTAATCGGGTCTTGATTCGCTTGACGCTGCTG | 1.05 | 1.07 |
| CCGATTAACATCAGGTAATCACCTGATGTTAATCGGGTCTTGATTCGCTTGACGCTGCTG | 2.78 | 2.85 |
| CCGATTAACATCAAATTCCCAGTTGATGTTAATCGGGTCTTGATTCGCTTGACGCTGCTG | 3.92 | 2.85 |
| CCGATTAACATCAGGGAAAATGATGATGTTAATCGGGTCTTGATTCGCTTGACGCTGCTG | 6.52 | 2.44 |
| CCGATTAACATCAATAAATACCCTGATGTTAATCGGGTCTTGATTCGCTTGACGCTGCTG | 6.32 | 5.25 |
| CCGATTAACATCAAACAAACCCCTGATGTTAATCGGGTCTTGATTCGCTTGACGCTGCTG | 2.48 | 3.95 |
| CCGATTAACATCAAGGTTTTCCCTGATGTTAATCGGGTCTTGATTCGCTTGACGCTGCTG | 6.21 | 4.23 |
| CCGATTAACATCAGGGGTATAACTGATGTTAATCGGGTCTTGATTCGCTTGACGCTGCTG | 1.03 | 1.68 |
| CCGATTAACATCAAGGGATTCCCTGATGTTAATCGGGTCTTGATTCGCTTGACGCTGCTG | 4.98 | 3.73 |
| CCGATTAACATCAAAATAATCCCTGATGTTAATCGGGTCTTGATTCGCTTGACGCTGCTG | 3.57 | 3.58 |
| CCGATTAACATCACTACTTTCCCTGATGTTAATCGGGTCTTGATTCGCTTGACGCTGCTG | 5.24 | 3.06 |
| CCGATTAACATCAGGGGTTACCCTGATGTTAATCGGGTCTTGATTCGCTTGACGCTGCTG | 4.21 | 3.9 |

| Sequence | binding signal [1] [z-score] | binding signal (GST-Hu-p50) [z-score] |
| --- | --- | --- |
| CCGATTAACATCAATGTCGGTGGTGATGTTAATCGGGTCTTGATTCGCTTGACGCTGCTG | 1.08 | 1.95 |
| CCGATTAACATCACCACTTTCCCTGATGTTAATCGGGTCTTGATTCGCTTGACGCTGCTG | 5.06 | 3.47 |
| CCGATTAACATCAACCCTCCCCCTGATGTTAATCGGGTCTTGATTCGCTTGACGCTGCTG | 3.85 | 3.3 |
| CCGATTAACATCAGGGGGTGATATGATGTTAATCGGGTCTTGATTCGCTTGACGCTGCTG | 4.45 | 3.97 |
| CCGATTAACATCAAGAAATTTCCTGATGTTAATCGGGTCTTGATTCGCTTGACGCTGCTG | 1.55 | 1.76 |
| CCGATTAACATCAGGGAATATAATGATGTTAATCGGGTCTTGATTCGCTTGACGCTGCTG | 3.88 | 2.29 |
| CCGATTAACATCAGGGGTTTTGATGATGTTAATCGGGTCTTGATTCGCTTGACGCTGCTG | 3.32 | 3.98 |
| CCGATTAACATCAGGGAACTTTATGATGTTAATCGGGTCTTGATTCGCTTGACGCTGCTG | 3.6 | 3.66 |
| CCGATTAACATCACTTTACCCCCTGATGTTAATCGGGTCTTGATTCGCTTGACGCTGCTG | 4.4 | 3.42 |
| CCGATTAACATCACGGATTTCCCTGATGTTAATCGGGTCTTGATTCGCTTGACGCTGCTG | 5.46 | 3.76 |
| CCGATTAACATCAGAAGTTCCCATGATGTTAATCGGGTCTTGATTCGCTTGACGCTGCTG | 1.1 | 1.09 |
| CCGATTAACATCAGGGAAATAAATGATGTTAATCGGGTCTTGATTCGCTTGACGCTGCTG | 4.6 | 3.23 |
| CCGATTAACATCAGGGGGGGTACTGATGTTAATCGGGTCTTGATTCGCTTGACGCTGCTG | 4.19 | 3.91 |
| CCGATTAACATCACAAACGGGGCTGATGTTAATCGGGTCTTGATTCGCTTGACGCTGCTG | 1.73 | 2.88 |
| CCGATTAACATCAGGATATTCCCTGATGTTAATCGGGTCTTGATTCGCTTGACGCTGCTG | 4.19 | 3.1 |
| CCGATTAACATCAGGGGAGTACATGATGTTAATCGGGTCTTGATTCGCTTGACGCTGCTG | 3.51 | 2.47 |
| CCGATTAACATCAACTGGGAAAATGATGTTAATCGGGTCTTGATTCGCTTGACGCTGCTG | 4.25 | 2 |
| CCGATTAACATCAATTCCCAACATGATGTTAATCGGGTCTTGATTCGCTTGACGCTGCTG | 1.63 | 1.56 |
| CCGATTAACATCAAATTCCCACTTGATGTTAATCGGGTCTTGATTCGCTTGACGCTGCTG | 3.95 | 3.73 |
| CCGATTAACATCAAAAATCCCTATGATGTTAATCGGGTCTTGATTCGCTTGACGCTGCTG | 4.2 | 4.72 |
| CCGATTAACATCAAACCCCCCCGTGATGTTAATCGGGTCTTGATTCGCTTGACGCTGCTG | 4.7 | 5.27 |
| CCGATTAACATCAATTCCCGTACTGATGTTAATCGGGTCTTGATTCGCTTGACGCTGCTG | 1.96 | 1.41 |
| CCGATTAACATCAGGGAATTCGATGATGTTAATCGGGTCTTGATTCGCTTGACGCTGCTG | 4.38 | 2.58 |
